From PubChem BioAssay (EPA / NIEHS)
Records with an inconclusive call do not appear. The source made the active and inactive calls. The calls were made as follows: active = hit-call score of the fitted dose curve at least 0.9, where 1 is the maximum; inconclusive = response in the unintended direction; inactive = score below 0.9.

How the values were obtained:
[1] = ATG_XTT_Cytotoxicity: Cytotoxicity Assessment in the Attagene TRANS-FACTORIAL HepG2 Assay (AID 2283584)
How it was run: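 Transfect HepG2 with GAL4-UAS reporter units, dose compound, incubate 24 h, then measure viable cell number by XTT. Fit concentration response against DMSO baseline.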

[2] = TOX21_p53_BLA_p2_viability: Viability Assessment in the Tox21 HCT-116 p53 Agonism Beta-lactamase Assay, Phase 2 (AID 2283591);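 also: actives lower the ATP signal meaning cytotoxicity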
How it was run: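 HCT-116 p53-bla cells (4000/well) rested 5 h at 37C, then received compounds in DMSO (217-fold dilution) for 16 h at 37C, 5% CO2. After the CCF4 read, CellTiter-Glo was added; ATP luminescence was read after 30 min at room temperature.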

[3] = target: Cellular tumor antigen p53 (Homo sapiens) (UniProt P04637); assay: TOX21_p53_BLA_p2_ratio: Tox21 HCT-116 p53 Agonism Beta-lactamase Assay, Ratio, Phase 2 (AID 2283592)
How it was run: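 An inducible beta-lactamase reporter in HCT116 cells signals p53 pathway activation. After 16 h chemical exposure at 37C, cells load CCF4-AM substrate for 2 h at room temperature; activity is the cleaved/uncleaved emission ratio relative to DMSO.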

[4] = target: Cellular tumor antigen p53 (Homo sapiens) (UniProt P04637); assay: TOX21_p53_BLA_p3_ratio: Tox21 HCT-116 p53 Agonism Beta-lactamase Assay, Ratio, Phase 3 (AID 2283596)
How it was run: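 HCT116 p53-bla cells (4000/well) given compound in DMSO (217-fold dilution) after 5 h, incubated 16 h at 37C. CCF4-AM substrate 2 h at room temperature; 460/530 nm emission ratio, gain fitted against DMSO.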

[5] = TOX21_p53_BLA_p4_viability: Viability Assessment in the Tox21 HCT-116 p53 Agonism Beta-lactamase Assay, Phase 4 (AID 2283597);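 also: hits lower the luminescence signal meaning cytotoxicity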
How it was run: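 Compound exposure of HCT116 cells lasts 16 h at 37C, 5% CO2, with DMSO stocks diluted 217-fold. Cellular ATP is then quantified by CellTiter-Glo luminescence after 30 min at room temperature.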

[6] = target: Cellular tumor antigen p53 (Homo sapiens) (UniProt P04637); assay: TOX21_p53_BLA_p5_ratio: Tox21 HCT-116 p53 Agonism Beta-lactamase Assay, Ratio, Phase 5 (AID 2283599)
How it was run: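 HCT-116 cells carrying a p53-inducible beta-lactamase reporter were seeded at 4000 cells/well and dosed after 5 h with compound in DMSO (217-fold dilution). After 16 h at 37C, CCF4-AM substrate was added for 2 h, and the 460/530 nm emission ratio was scored as gain-of-signal versus DMSO.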

[7] = target: Cellular tumor antigen p53 (Homo sapiens) (UniProt P04637); assay: TOX21_p53_BLA_p4_ratio: Tox21 HCT-116 p53 Agonism Beta-lactamase Assay, Ratio, Phase 4 (AID 2283601)
How it was run: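 HCT116 cells carrying an inducible beta-lactamase reporter were plated at 4000 cells/well, rested 5 h, then exposed to compounds in DMSO (217-fold dilution) for 16 h at 37C. CCF4-AM substrate was loaded 2 h at room temperature; 460/530 nm emission ratio scored gain-of-signal versus DMSO.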

[8] = TOX21_p53_BLA_p3_viability: Viability Assessment in the Tox21 HCT-116 p53 Agonism Beta-lactamase Assay, Phase 3 (AID 2283593);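 also: cells exposed to compound for 16 h before reading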
How it was run: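 HCT-116 cells (4000/well) rested 5 h at 37C, then got DMSO compounds by pin tool (217-fold dilution) for 16 h at 37C, 5% CO2. After the bla read, CellTiter-Glo was added and luminescence read at 30 min, room temperature.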

[9] = TOX21_p53_BLA_p5_viability: Viability Assessment in the Tox21 HCT-116 p53 Agonism Beta-lactamase Assay, Phase 5 (AID 2283600)
How it was run: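 Counter-readout for cytotoxicity: ATP-dependent luminescence from CellTiter-Glo, read in the beta-lactamase wells after 30 min at RT, following a 16 h compound exposure at 37C.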

Sequence of Cellular tumor antigen p53 (Homo sapiens) (P04637 whole entry, looked up): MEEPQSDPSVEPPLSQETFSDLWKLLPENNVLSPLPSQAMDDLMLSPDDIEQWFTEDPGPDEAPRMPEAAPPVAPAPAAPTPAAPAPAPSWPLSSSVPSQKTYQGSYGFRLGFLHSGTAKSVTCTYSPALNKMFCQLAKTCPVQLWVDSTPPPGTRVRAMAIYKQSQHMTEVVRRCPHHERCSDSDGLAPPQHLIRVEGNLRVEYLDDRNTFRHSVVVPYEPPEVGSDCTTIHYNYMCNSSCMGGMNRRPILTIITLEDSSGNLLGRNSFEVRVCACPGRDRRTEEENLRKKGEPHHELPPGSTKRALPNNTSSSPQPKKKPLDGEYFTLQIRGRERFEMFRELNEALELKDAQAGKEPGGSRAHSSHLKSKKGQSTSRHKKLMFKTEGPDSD

| SMILES | outcome [1] | outcome [2] | outcome [3] | outcome [4] | outcome [5] | outcome [6] | outcome [7] | outcome [8] | outcome [9] | AC50 [3] | AC50 [4] | AC50 [6] | AC50 [7] |
| --- | --- | --- | --- | --- | --- | --- | --- | --- | --- | --- | --- | --- | --- |
| Cc1cccc(Nc2ccccc2)c1 | inactive | inactive | inactive | inactive | inactive | inactive | inactive | – | – | – | – | – | – |
| CC1CC(O)CC(C)(C)C1 (stereo not drawn) | inactive | – | inactive | inactive | inactive | inactive | inactive | inactive | inactive | – | – | – | – |
| CCCOCCO | inactive | – | inactive | – | inactive | inactive | – | inactive | inactive | – | – | – | – |
| Cc1ccc(S(N)(=O)=O)cc1 | inactive | – | inactive | inactive | – | inactive | inactive | inactive | – | – | – | – | – |
| O=[N+]([O-])c1ccc(O)cc1C(F)(F)F | inactive | – | – | – | inactive | – | – | inactive | inactive | 28.2 µM (active) | 42 µM (active) | 30.7 µM (active) | 45.6 µM (active) |
| ON=C1CCCCC1 | inactive | – | inactive | inactive | inactive | inactive | inactive | – | inactive | – | – | – | – |
| OCC(O)c1ccccc1 (stereo not drawn) | inactive | – | inactive | – | inactive | inactive | inactive | inactive | – | – | – | – | – |
| CC(C)CCOC(=O)c1ccccc1 | inactive | – | inactive | – | – | inactive | inactive | inactive | inactive | – | – | – | – |
| CCCCCCCC(=O)OCCCCCC | inactive | – | inactive | – | – | inactive | inactive | inactive | inactive | – | – | – | – |
| C=C[Si]1(C)O[Si](C)(C=C)O[Si](C)(C=C)O[Si](C)(C=C)O1 (stereo not drawn) | inactive | – | inactive | inactive | – | – | inactive | inactive | inactive | – | – | – | – |
| Cc1cc(=O)oc2cc(N(C)C)ccc12 | inactive | – | – | – | inactive | – | – | inactive | – | 51.5 µM (active) | 50.6 µM (active) | 47.9 µM (active) | 53.6 µM (active) |
| Cc1ccc(OC(=O)c2ccccc2O)cc1 | inactive | – | inactive | inactive | – | inactive | – | inactive | inactive | – | – | – | – |
| Cc1ccc2c(c1)C(=O)OC2=O | inactive | – | inactive | – | inactive | inactive | inactive | inactive | inactive | – | – | – | – |
| CCCCCC(C=O)=Cc1ccccc1 | inactive | – | inactive | inactive | inactive | inactive | inactive | inactive | – | – | – | – | – |
